# In the library only some 10% were active in any assay of this set; here they are far more common.
# NS1 inh = qHTS Assay for Inhibitors of Influenza NS1 Protein Function; Potency, µM (series often up to 46.1 µM), inactives show at the top dose activity, positive = more growth; 270,000 tested, 0.4% active; AID 2326, 2010; calls by dose curve; further: actives are rising curves; nearly all actives have a fitted effect of over 50% in size
#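 A cell-based growth assay was used: compounds that relieve NS1-induced slow growth of budding yeast raise OD600. Assay medium was yeast nitrogen base with ammonium sulphate and -URA supplement, pH 6.0, with 2% galactose.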
# Pf growth 48h = Primary qHTS for delayed death inhibitors of the malarial parasite plastid, 48 hour incubation; 310,000 tested, 5.9% active; AID 504832, 2011; Potency, µM (series often up to 28.7 µM), for the others: at the highest dose activity change, negative = inhibition, most hits filed as inhibitors; P. falciparum luciferase growth in erythrocytes, 48 h; further: on the % scale 0 is the no-effect control and ±100 the full control effect
#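 Here the parasites carry a stable luciferase gene and grow inside erythrocytes in Albumax-based RPMI medium with compound for one erythrocytic cycle. Activity is scored as loss of luminescent signal.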
# Pf growth 96h = Primary qHTS for delayed death inhibitors of the malarial parasite plastid, 96 hour incubation; P. falciparum luciferase reporter growth, 96 h; Potency, µM (top dose mostly 28.7 µM), for the others: at the highest dose activity change, negative = inhibition, most hits filed as inhibitors; 320,000 tested, 6.9% active; further: on the % scale 0 is the no-effect control and ±100 the full control effect
#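 Luminescence readout: decreased luciferase signal marks inhibited growth of reporter-expressing P. falciparum in infected red cells (2% hematocrit, 0.05% parasitemia final), exposed to compound two generations (96 h, 37 C, 5% CO2).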
# SARS PLpro yeast = qHTS of Yeast-based Assay for SARS-CoV PLP; 330,000 tested, 0.19% active; Potency, µM (titrated, usually from 32.9 µM), inactives show top-dose activity, positive = growth rescue, hits mostly activators; S. cerevisiae expressing SARS-CoV PLpro, growth rescue; calls by dose curve; further: 0% is about no effect; nearly all actives have a fitted effect of over 55% in size
# * marks the source's active call; other numbers are inactive results; ? = inconclusive; . = not tested or not shown; [ ] = remark or other dose. Unless noted, the call rests on the fitted dose curve; in most records, active means well fitted inhibition curve with a large enough effect; inconclusive means small, poorly fitted or top-dose-only effect, or another doubt; inactive means no such curve, though single readings can be large or run the other way. Potency means the concentration at half of the fitted maximal effect.
SMILES,NS1 inh,Pf growth 48h,Pf growth 96h,SARS PLpro yeast
COc1ccc(S(=O)(=O)NCCN2CCOCC2)cc1Br,-5%,1%,10µM*,17%
Cc1ccc(-c2nnc(CSc3nc(C)nc4sc(C)c(C)c34)o2)cc1,-16%,0%,?,11%
Cc1c(Cl)cccc1NC(=O)COC(=O)c1ccc(CN2CCCC2=O)cc1,.,-2%,-6%,3%
COc1ccc(C(=O)NC2CC2)cc1OC1CCN(Cc2ccc(F)c(F)c2)CC1,-1%,?,?,3%
COc1ccc(C(C)=O)cc1CSc1nnc(Nc2ccc(C)cc2C)s1,2%,?,?,-38%
O=C(NCCN1C(=O)C2C3C=CC(C3)C2C1=O)Nc1ccccc1O (stereo not drawn),6%,.,9.3µM*,-6%
CC1=NN(c2ccccc2)C(=O)/C1=C\C=C\c1ccccc1,0%,?,12µM*,-1%
CCCCOc1ccc(C(=O)NCC(=O)N2CC=C(c3ccccc3)CC2)cc1,.,4%,7%,28%
CN1CCC(=O)N([C@H](CSc2ccccc2)Cc2ccccc2)CC1,18%,1%,?,7%
O=C(c1ccc2nc(N3CCCCC3)sc2c1)N1CCN(Cc2ccc3c(c2)OCO3)CC1,-65%,4.1µM*,22%,3%
Cc1ccc(-c2csc3ncnc(NCCC(=O)O)c23)cc1C,13%,0%,35%,2%
C[N+](C)(C)c1cc2c(nn1)Nc1ccccc1S2,-6%,.,.,.
CCc1ccc(C2c3[nH]c4ccccc4c3CCN2C(=O)c2ccc(=O)n(C)n2)cc1 (stereo not drawn),17%,8.3µM*,?,-1%
CCOCCCNC(=O)c1ccc2c(c1)N=C(CC)c1cc(Br)ccc1S2,.,4.1µM*,?,-3%
Cc1cc(C)c2cc(CN(Cc3ccco3)C(=O)NCc3ccccc3)c(=O)[nH]c2c1,?,0%,15µM*,7%
COc1cccc(-c2nn(-c3ccc(C)cc3)cc2C(=O)N(C)CC(=O)Nc2cccc(F)c2)c1,.,5.2µM*,15µM*,-10%
COCCCN(CC(=O)Nc1ccc(F)cc1)S(=O)(=O)c1cccs1,.,.,.,1%
COc1cccc(Oc2cn[nH]c2-c2ccc(O)cc2O)c1,-53%,5.2µM*,19%,-2%
CC(C)CCOc1ccc(C2(C)NC(=O)NC2=O)cc1 (stereo not drawn),6%,?,?,5%
O=C(NC1(N2CCOCC2)CC1)c1ccc(Cl)cc1,3%,-1%,34%,2%
Cc1c(C(=O)Nc2ccc(C(F)(F)F)cc2)sc2ncn(CC(=O)N3CCN(c4ccccn4)CC3)c(=O)c12,6%,6%,?,0%
COc1ccc(-n2c(SCC(=O)Nc3ncc(Cl)cc3Cl)nc3ccccc32)cc1,.,?,?,-1%
Cc1ccccc1NS(=O)(=O)c1ccc2c(c1)NC(=O)CCS2,5%,-23%,12µM*,4%
Cc1ccc(C)c(OCc2nnc(NC(=O)c3ccco3)s2)c1,1%,8%,10µM*,-2%
O=C1C2CC=CCC2C(=O)N1Cc1nnc(-c2ccccc2Br)o1 (stereo not drawn),-7%,-8%,-19%,-1%
SMILES,NS1 inh,Pf growth 48h,Pf growth 96h,SARS PLpro yeast
CCSc1nnc(NC(=O)CCNS(=O)(=O)c2cc(Br)cnc2N)s1,-7%,?,9.3µM*,1%
COC(=O)c1ccc(CNC(=O)C2CCC(=O)N(C3CCCCCC3)C2)cc1 (stereo not drawn),4%,7%,12%,-1%
COc1ccc(C(=O)NNC(=O)CSc2nnc(COc3ccc4ccccc4c3)n2C)cc1,-1%,4%,2.3µM*,2%
CCOC(=O)N1CCN(C(=O)CN(Cc2ccc(Cl)cc2)S(=O)(=O)c2ccccc2)CC1,-17%,8.3µM*,?,-10%
O=C(CNC(=O)C12CC3CC(CC(C3)C1)C2)N1CCN(S(=O)(=O)/C=C/c2ccccc2)CC1,4%,?,9.3µM*,25%
CN(C)CCn1c(=O)n(Cc2ccccc2)c(=O)c2c3c(sc21)CCCCC3,2%,-17%,?,2%
CCCn1cc(S(=O)(=O)CC(=O)Nc2ccc(OCC)cc2)c2ccccc21,-20%,13µM*,20%,-5%
CC(=O)c1c(O)cc(O)c(C(C)=O)c1O,-101%,10µM*,-11%,-9%
COc1ccc(Br)cc1CNC(=O)C1CCCN(c2nc3ccccc3o2)C1 (stereo not drawn),2%,4%,5.9µM*,1%
COc1ccccc1OCC(=O)NCCS(=O)(=O)N1CCN(c2ccc(F)cc2)CC1,-17%,3%,0%,0%
Cc1cc(C)c(C)c(S(=O)(=O)N(C)C2CCN(C)CC2)c1C,5%,?,-13%,-3%
CCN(CC(=O)Nc1ccc(Br)cc1)CC(=O)Nc1cc(C)on1,.,0%,7%,2%
COc1ccccc1N(C)S(=O)(=O)c1ccc(Cl)c(C(=O)NNC(=O)c2ccccc2O)c1,-3%,34%,5%,2%
C/C(Cc1nnn(-c2cc(C)on2)n1)=N\O,4%,64%,69%,1%
NS(=O)(=O)c1ccc(CCNS(=O)(=O)c2ccc(Cl)s2)cc1,.,.,.,-3%
C=C1c2cccc(O)c2C(O)=C2C(=O)[C@]3(O)C(O)=C(C(N)=O)C(=O)[C@@H](N(C)C)[C@@H]3[C@@H](O)[C@H]12,8%,?,0.47µM*,1%
CNC(=O)CCc1[nH]c2ccccc2c1Sc1ccccc1,-12%,?,5.2µM*,10%
COc1cc2c(cc1OC)C(COc1ccc(F)cc1)N(C(=O)c1ccco1)CC2 (stereo not drawn),-72%,12µM*,?,-2%
O=C(Nc1cc(Cl)ccc1F)C1=COCCO1,.,51%,106%,-2%
CC(=O)Nc1cccc(NC(=O)CSc2nnc3ccc(-c4cccnc4)nn23)c1,.,0%,?,5%
Cc1ccc2c(c1)N(CC(=O)Nc1ccccc1F)C(=O)CO2,14%,6%,2.9µM*,2%
CC(NC(=O)CN1C(=O)NC2(CCCC2)C1=O)c1ccc(Cl)cc1Cl (stereo not drawn),.,.,.,-13%
COC(=O)C1=C(C)N(Cc2ccccc2)C(=NCC2CC2)N[C@H]1c1ccc(Br)cc1,6%,?,?,7%
CC1C[N+](=C2C=C(N3CCOCC3)CC(C)(C)C2)CC(C)O1 (stereo not drawn),-3%,?,12µM*,7%
COC(=O)C/C=C/[C@@H](C)[C@@H](/C=N/OC[C@H]1O[C@H](c2ccccc2)C=C[C@@H]1Oc1ccc(OC)cc1)OC,-25%,-67%,?,3%
C[C@H](CO)N1C[C@H](C)[C@@H](CN(C)C(=O)Nc2ccc(F)cc2)Oc2ccc(NS(C)(=O)=O)cc2C1=O,.,.,.,-15%
O=C(CN1CCN(Cc2ccc(F)cc2Cl)C1=O)NCCc1ccccc1,-1%,.,?,0%
O=C(COC(=O)c1cc(=O)[nH]c2ccccc12)NCc1ccccc1Cl,.,.,.,1%
COc1ccc(NC(=O)CSc2nc3c(c(=O)n2-c2ccc(C)cc2)SCC3)c(OC)c1,-14%,?,?,?
